This is an account of results in publication PMC5540273 (PLoS ONE, 2017).
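Further: KINOMEscan kinase panel screen.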

For the test, the system named is MST4. The note with it: concentration: 1 μM,replicates: in singlicate; n = 1.
For the compound `C[C@@H](Oc1cc(-n2cnc3cc(-c4ccncc4)ccc32)sc1C(N)=O)c1ccccc1Cl` [GSK479719], the “%Inh” value is 0%.

Regarding `COc1cc2c(Nc3ccc(NC(=O)c4ccccc4)cc3)ncnc2cc1OCCCN1CCOCC1` [GSK301329], the “%Inh” value was determined as 10%.

`Cc1cccc(-c2nc(Nc3ccncc3)c3sccc3n2)n1` [GW869641]: the “%Inh” value was 40%.

As for `Cl.Cl.NC[C@H](CC1CCCCC1)NC(=O)c1ccc(-c2ccnc3[nH]ccc23)s1` [GSK1581428], the “%Inh” value turned out to be 55%.

Regarding `Cc1ccc(Nc2ccnc(Nc3ccc4c(c3)CS(=O)(=O)C4)n2)cc1O.Cl` [GW579362], the “%Inh” value turned out to be 25%.

`CCOC(=O)N1CCC(n2cnc(-c3ccc(F)cc3)c2-c2ccnc(N)n2)CC1` [SB-219952]: the “%Inh” value is given as 0%.

On to `CS(=O)(=O)c1cccc(CNc2nc(Nc3ccc4c(c3)[C@@H]3C[C@@H]4CNC3=O)ncc2C(F)(F)F)c1`, for which the “%Inh” value is reported as 0%.

On to `O=C(Nc1ccc(Oc2ccc3nc(NC(=O)C4CC4)cn3n2)c(F)c1)c1cccn(-c2ccccc2)c1=O`, for which the “%Inh” value came out at 0%.

`Cc1ccc(C(=O)Nc2ccc(Oc3ccc4nc(NC(=O)C5CC5)cn4c3)c(F)c2)c(=O)n1-c1ccccc1`: the “%Inh” value stood at 0%.

Regarding `CCN1CCN(CCCC(=O)Nc2n[nH]c3nc(-c4ccc(O)cc4)c(Br)cc23)CC1` [SB-731579], the “%Inh” value is recorded as 60%.

Take `COC(=O)c1cccc(NC(=O)NC2CCN(c3ccnc(Nc4cc(OC)c(OC)c(OC)c4)n3)C2)c1` (stereo not shown) [GSK1379767]: the “%Inh” value turned out to be 0%.

With `Cn1cc(-c2cccc3c(N)c(C(N)=O)nnc23)cn1`, the “%Inh” value is 40%.

As to `Cn1ccc2ncnc(Oc3ccc(NC(=O)Nc4cccc(C(F)(F)F)c4)c(F)c3)c21`, the “%Inh” value was 0%.

For `COc1cc(Nc2nccc(N3CCC(NC(=O)c4cccc(C#N)c4)C3)n2)cc(OC)c1OC` (stereo not shown) [GSK1379751], the “%Inh” value is reported as 0%.

Turning to `c1ccc(Oc2ccc(Nc3ccnc4ccc(-c5ccccn5)cc34)cc2)cc1` [GW407034], the “%Inh” value is 0%.

In the case of `C[C@@H](Oc1cc(-n2cnc3cc(-c4cnn(C)c4)ccc32)sc1C(N)=O)c1ccccc1Cl` [GSK580432], the “%Inh” value was found to be 14%.

`FC(F)(F)c1cc(Br)cc(Nc2nccc(-c3cnn4ncccc34)n2)c1` [GW810578]: the “%Inh” value is on record as 17%.

As to `COc1cccc(CNC(=O)NC2CCN(c3ccnc(Nc4cc(OC)c(OC)c(OC)c4)n3)C2)c1` (stereo not shown) [GSK1379765], the “%Inh” value stood at 0%.

With `Cc1n[nH]c2cc(Nc3ccnc(Nc4cccc(CN5CCOCC5)c4)n3)ccc12` [GW682569], the “%Inh” value was 0%.

As to `O=C(NCC1CC1)c1ccc(-c2cc(C(=O)NC3CC3)ccc2F)cc1` [GW810445], the “%Inh” value is 0%.

As for `Cc1nnc(-c2ccc3occ(-c4ccc(S(C)=O)cc4)c3n2)o1` (stereo not shown), the “%Inh” value was determined as 0%.

With `COC(=O)c1cccc(NC(=O)NC2CCN(c3ccnc(NCc4ccc(F)cc4)n3)CC2)c1` [GSK1379860], the “%Inh” value worked out at 0%.

Take `Cc1cccc2c(-c3ccncc3)c(-c3ccc(F)cc3)nn12.Cl` [GW461487]: the “%Inh” value is listed as 0%.

Consider `O=C(Nc1n[nH]c2cc(-c3ccco3)ccc12)C1CC1` [SB-737447], for which the “%Inh” value came to 3%.

Take `CN(c1ccccc1CNc1nc(Nc2ccc3c(c2)CC(=O)N3)ncc1C(F)(F)F)S(C)(=O)=O`: the “%Inh” value is on record as 77%.

`CC(=O)Nc1nc2cnc(Nc3cc(NC(=O)c4cccc(CC(C)(C)C#N)c4)ccc3C)nc2s1`: the “%Inh” value amounted to 0%.

On to `COc1ccc(Nc2nccc(N3CCC(NC(=O)c4cccc(C#N)c4)C3)n2)cc1` (stereo not shown) [GSK1379730], for which the “%Inh” value was determined as 0%.

For the compound `CS(=O)c1ccc(-c2coc3ccc(-c4n[nH]c(=O)o4)cc23)cc1` (stereo not shown), the “%Inh” value came to 5%.

On to `CS(=O)(=O)Nc1ccc(-c2ccnc3[nH]ccc23)cc1` [GSK993273], for which the “%Inh” value was determined as 11%.

As for `Cn1ccc2ncnc(Oc3ccc(NC(=O)Nc4cnn(C(C)(C)C)c4)c(Cl)c3)c21`, the “%Inh” value was found to be 0%.

Regarding `Cl.c1ccc(Oc2ccc(Nc3ccnc4cc(-c5ccc(CN6CCNCC6)o5)ccc34)cc2)nc1` [GW567142], the “%Inh” value worked out at 0%.

For `CSc1nccc(-c2c(-c3ccc(F)cc3)ncn2CCCN2CCOCC2)n1.Cl` [SB-217146], the “%Inh” value is given as 0%.

As to `C[C@@H](Oc1cc(-n2cnc3ccc(-c4ccncc4)cc32)sc1C(N)=O)c1ccccc1Cl` [GSK483724], the “%Inh” value amounted to 0%.

`Nc1nccc(-c2ccc3c(N)n[nH]c3c2)n1` [GSK1034945]: the “%Inh” value came to 0%.
